Among the test systems are SK-MEL-2 melanoma; EKVX NSCLC; SN12C renal; UO-31 renal; TK-10 renal; ACHN renal; CAKI-1 renal; A498 renal; CCRF-CEM leukemia; MOLT-4 leukemia.
Common to all, as to experiment: NCI-60 one-dose screen, 48 h (100 = growth as untreated, 0 = no growth, -100 = all killed)
Holding throughout (details): 10 µM unless noted

Each structure is given as a SMILES string. Compounds without any hit were thinned out: in the full panel of roughly 83,000, 20% have a hit.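 Treatment: one concentration, 48 hours, 96-well format. Scoring: percent growth, with anything below 10 considered active.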 Values without a mark were called inactive. Active and inactive are the calls of the source.

For the compound `O=C(NC1=CC(=O)c2ccccc2C1=O)c1ccccc1`, the growth with SK-MEL-2 melanoma is 0.417% (active); in the assay on EKVX NSCLC it was 9.48% (active); in the assay with SN12C renal, 29.2%; in the assay on UO-31 renal, -47.5% (active); in the assay on TK-10 renal, 53.3%; in the assay with ACHN renal it was 2.6% (active). In addition, the growth in the assay with CAKI-1 renal was 29.6%; with A498 renal, 53.3%; with CCRF-CEM leukemia, 8.93% (active); with MOLT-4 leukemia it was -16.9% (active).

With `CCCCn1c(-c2ccc(O)cc2)cn2c3c(=O)[nH]c(=O)n(C)c3nc12`, the growth was 45.8% with SK-MEL-2 melanoma; 85.9% in the assay on EKVX NSCLC; 78% in the assay with SN12C renal; 70.2% in the assay on UO-31 renal; 86.7% in the assay with TK-10 renal; 92.6% in the assay with ACHN renal. For the same compound, the growth with CAKI-1 renal was 86.6%; with A498 renal it was 75.8%.

With `O=C1C(=O)N(CCCCn2cc(-c3ccccc3)nn2)c2ccccc21`, the growth with SK-MEL-2 melanoma is 122%; with EKVX NSCLC it was 93.9%; in the assay on SN12C renal, 94.3%; in the assay with UO-31 renal, 75.3%; with TK-10 renal, 136%; in the assay with ACHN renal, 103%. The growth with CAKI-1 renal was 92%; with A498 renal, 110%; in the assay with CCRF-CEM leukemia, 97.2%; with MOLT-4 leukemia, 101%.

As to `Cc1nc([P+](c2ccccc2)(c2ccccc2)c2ccccc2)c(Sc2sc(-c3ccccc3)nc2[P+](c2ccccc2)(c2ccccc2)c2ccccc2)o1`, the growth was 3.95% (active) in the assay on SK-MEL-2 melanoma; 14.8% in the assay on EKVX NSCLC; 7.4% (active) in the assay with SN12C renal; 20.9% with UO-31 renal; 38.7% in the assay with TK-10 renal; 17.3% in the assay with ACHN renal. The growth was 15.4% in the assay with CAKI-1 renal, -9.69% (active) with A498 renal, 18.4% in the assay on CCRF-CEM leukemia and 13% in the assay with MOLT-4 leukemia.

As to `COc1cc2c(cc1-c1c(C)noc1C)ncc1nc(C3CCCCC3)n([C@@H](C)COC(F)F)c12`, the growth was 64.4% in the assay with SK-MEL-2 melanoma; 39.2% in the assay with EKVX NSCLC; 55.3% in the assay on SN12C renal; 23.6% in the assay with UO-31 renal; 28.9% in the assay with TK-10 renal; 37.8% in the assay with ACHN renal. Besides, the growth in the assay on CAKI-1 renal is 26.7%; with A498 renal, 1.93% (active); with CCRF-CEM leukemia it was 46.1%; with MOLT-4 leukemia, 39.5%.

With `CCN(CC)C(=O)CCCCCn1c2ccccc2c2c3c(c4c5ccccc5[nH]c4c21)C(=O)N(O)C3=O`, the growth in the assay on SK-MEL-2 melanoma is 61.4%; in the assay with EKVX NSCLC, 64.1%; in the assay with SN12C renal, 33.2%; with UO-31 renal, -50.7% (active); with TK-10 renal, 68.3%; in the assay on ACHN renal it was -64.8% (active). Moreover, the growth is -59% (active) in the assay on CAKI-1 renal and 69.1% in the assay on A498 renal.

Take `COc1cnc2c(c1)C(=O)c1c-2n(CCCNC2=NCCS2)c(=O)c2cc([N+](=O)[O-])ccc12`: the growth in the assay with SK-MEL-2 melanoma is 73.1%; in the assay on EKVX NSCLC, 11.3%; in the assay on SN12C renal, 13.5%; with UO-31 renal, -71% (active); in the assay on TK-10 renal, -89.2% (active); in the assay on ACHN renal, -77.8% (active). The growth was 13.3% in the assay with CAKI-1 renal, -36% (active) in the assay on A498 renal, -10.9% (active) in the assay on CCRF-CEM leukemia and -11.3% (active) in the assay on MOLT-4 leukemia.

Take `O=C(N/N=C\c1c(O)ccc2ccccc12)C1CC1`: the growth in the assay with SK-MEL-2 melanoma is 35.1%; with EKVX NSCLC, 32.1%; with SN12C renal, 66.5%; with UO-31 renal, 8.64% (active); in the assay on TK-10 renal, 78.1%; in the assay on ACHN renal, 23.6%. For the same compound, the growth with CAKI-1 renal is 2.09% (active); with A498 renal it was 102%; in the assay on CCRF-CEM leukemia, 11.9%; in the assay with MOLT-4 leukemia, 9.27% (active).

Take `COc1ccc2c(c1)c1nc3cc(C)c(C)cc3nc1n2CCN(C)C`: the growth in the assay on SK-MEL-2 melanoma was 26.4%; in the assay on EKVX NSCLC it was 13.2%; with SN12C renal, 17%; in the assay with UO-31 renal, -24.1% (active); with TK-10 renal, 39.3%; with ACHN renal, -11.4% (active). For the same compound, the growth with CAKI-1 renal was 4.98% (active); with A498 renal, 45%; with CCRF-CEM leukemia, 6.67% (active); in the assay on MOLT-4 leukemia, 0.921% (active).

In the case of `N#CCCCCCn1c2ccccc2c2c3[nH]c(=O)[nH]c(=O)c3c3c4ccccc4n(CCCCCC#N)c3c21`, the growth in the assay on SK-MEL-2 melanoma was 78.5%; in the assay with EKVX NSCLC it was 80.7%; in the assay on SN12C renal, 26.2%; with UO-31 renal, 61.1%; with TK-10 renal, 65.6%; in the assay on ACHN renal it was 54%. Moreover, the growth is 93.2% with CAKI-1 renal, 54.5% in the assay with A498 renal and 74.5% with CCRF-CEM leukemia.

Consider `NNC(=O)c1nc2ccccc2[nH]1`, for which the growth with SK-MEL-2 melanoma is 99.4%; in the assay with EKVX NSCLC, 102%; with SN12C renal, 102%; in the assay with UO-31 renal, 101%; in the assay on TK-10 renal, 111%; in the assay with ACHN renal, 107%. The figures for the growth in the assay with CAKI-1 renal, in the assay on A498 renal and in the assay with CCRF-CEM leukemia were 94.9%, 96.2% and 109%, respectively.

Take `Cn1cc(-c2nc(-c3c[nH]c4ncccc34)cs2)c2ccccc21`: the growth with SK-MEL-2 melanoma was 87%; with EKVX NSCLC it was 22.7%; with SN12C renal, 90%; in the assay with UO-31 renal, 62.4%; in the assay on TK-10 renal it was 56.9%; in the assay with ACHN renal it was 88.9%. Moreover, the growth in the assay with CAKI-1 renal is 79.1%; in the assay on A498 renal, 81.5%; in the assay with CCRF-CEM leukemia, 75.5%.

With `CC(=O)OC(C)COc1ccc(-c2ccccc2)cc1` (configuration not stated), the growth with SK-MEL-2 melanoma was 95%; in the assay with EKVX NSCLC it was 101%; in the assay with SN12C renal, 104%; with UO-31 renal it was 106%; with TK-10 renal, 80.7%; in the assay on ACHN renal, 101%. The growth was 94.7% in the assay with CAKI-1 renal, 92.7% in the assay with A498 renal and 99.6% with CCRF-CEM leukemia.

With `O=S(=O)(NCCNc1cc(-c2cn(-c3ccccc3)nc2-c2cccc(O)c2)ccn1)c1ccc(Cl)cc1`, the growth in the assay with SK-MEL-2 melanoma was 34.9%; in the assay with EKVX NSCLC, 52.1%; in the assay with SN12C renal it was 39.4%; in the assay with UO-31 renal it was 23%; in the assay with TK-10 renal, 50.5%; in the assay with ACHN renal, 28.5%. In addition, the growth with CAKI-1 renal was 41%; in the assay on A498 renal, 34.9%; in the assay with CCRF-CEM leukemia, 9.05% (active); with MOLT-4 leukemia it was 8.1% (active).

The values above are taken from PubChem BioAssay (NCI).
